Results filed as inconclusive are left out. Activity calls are given as the source filed them. How the source made its calls: active means hit-call score of the fitted dose curve at least 0.9, where 1 is the maximum; inconclusive means response in the unintended direction; inactive means score below 0.9.
Experiments:
[1] = TOX21_p53_BLA_p2_viability: Viability Assessment in the Tox21 HCT-116 p53 Agonism Beta-lactamase Assay, Phase 2 (AID 2283591);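 further: compound exposure lasted 16 h at 37 °C; actives lower the ATP signal meaning cytotoxicity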
How it was run: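 HCT116 p53-bla cells, 4000/well, dosed after 5 h plating (217-fold dilution of DMSO stocks) and incubated 16 h at 37C. Viability taken as cellular ATP by CellTiter-Glo luminescence after 30 min RT; signal loss marks cytotoxicity.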

[2] = molecular target: Cellular tumor antigen p53 (Homo sapiens) (UniProt P04637); test: TOX21_p53_BLA_p3_ratio: Tox21 HCT-116 p53 Agonism Beta-lactamase Assay, Ratio, Phase 3 (AID 2283596)
How it was run: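 Cells were seeded at 4000/well, rested 5 h at 37C, then dosed with DMSO compound solutions (217-fold dilution) for 16 h. CCF4-AM substrate was loaded for 2 h at room temperature, and the 460/530 nm emission ratio was fitted for gain of signal versus DMSO.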

[3] = molecular target: Cellular tumor antigen p53 (Homo sapiens) (UniProt P04637); test: TOX21_p53_BLA_p5_ratio: Tox21 HCT-116 p53 Agonism Beta-lactamase Assay, Ratio, Phase 5 (AID 2283599)
How it was run: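 HCT-116 p53-bla cells (4000/well) plated 5 h, dosed with compound (217-fold DMSO dilution) for 16 h at 37 C; CCF4-AM substrate 2 h at room temperature. Activity is the 460/530 nm emission ratio (405 nm excitation), fitted in gain-of-signal direction versus DMSO.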

Measured: outcome

Sequence of Cellular tumor antigen p53 (Homo sapiens) (P04637 whole entry, looked up): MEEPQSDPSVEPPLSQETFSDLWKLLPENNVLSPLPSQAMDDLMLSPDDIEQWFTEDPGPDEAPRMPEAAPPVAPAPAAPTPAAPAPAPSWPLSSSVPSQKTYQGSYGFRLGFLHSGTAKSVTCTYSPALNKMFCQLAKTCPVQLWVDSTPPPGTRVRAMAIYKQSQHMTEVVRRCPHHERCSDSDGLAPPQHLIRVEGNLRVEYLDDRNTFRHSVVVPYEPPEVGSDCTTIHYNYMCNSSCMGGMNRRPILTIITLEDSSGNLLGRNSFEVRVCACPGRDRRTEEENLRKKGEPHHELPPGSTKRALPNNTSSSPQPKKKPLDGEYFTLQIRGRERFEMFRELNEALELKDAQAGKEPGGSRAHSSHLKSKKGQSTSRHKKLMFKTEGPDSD

CCCCCON=O
inactive: all assays above

Reference: PubChem BioAssay (EPA / NIEHS)
